Reference: PubChem BioAssay AID623970 (The Scripps Research Institute Molecular Screening Center, 2012)
Activity calls are given as the source filed them. No stated cut-off is given here; in the data, active means IC50 below about 90 µM; inactive means the rest.

Assay: DNA binding via SYBR dye displacement, late-stage follow-up, artefact control for HCV NS3 helicase inhibitor project, biochemical, fluorescence (AID 623970)
For `Cc1ccc2nc(-c3ccc4nc(-c5ccc(NC(=O)c6ccc7nc(-c8ccc(NC(=O)OCC9c%10ccccc%10-c%10ccccc%109)cc8)sc7c6)cc5)sc4c3)sc2c1S(=O)(=O)O`, the IC50 was 22 µM (active). With `CCN(CC)c1ccc(-c2nc3ccc(-c4nc5ccc(C)c(S(=O)(=O)O)c5s4)cc3s2)cc1` the IC50 was 26 µM (active). For `Cc1cc2sc(-c3ccc(N)cc3)nc2cc1S(=O)(=O)O`, the IC50 was > 100 µM (inactive). With `Cc1ccc2nc(-c3ccc4nc(-c5ccc(NC(=O)c6ccc(NC(=O)OCC7c8ccccc8-c8ccccc87)cc6)cc5)sc4c3)sc2c1S(=O)(=O)O` the IC50 was 6 µM (active). In the case of `CCOc1ccc2c(NNC(=O)c3cnccn3)c3c(nc2c1)CCCC3`, the IC50 is reported as > 100 µM (inactive).
